Growth data for 30 compounds are collected here from PubChem BioAssay (NCI).

This is part of a sample that, as a whole, favours compounds with a hit. Of some 83,000 tested, about 20% had one in any assay.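 The test compound was applied at a single concentration to cells in 96-well plates for 48 hours, and percent growth was recorded.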 Unmarked numbers belong to inactive results. The source made the active and inactive calls. How the source made its calls: active means growth percent below 10; inactive means the rest.

Holding throughout (assay): NCI-60 one-dose screen, 48 h (100 = growth as untreated, 0 = no growth, -100 = all killed)
Common to all, as to details: 10 µM unless noted

Assay [1] has as its system T-47D breast.
Assay [2] concerns BT-549 breast.
For assay [3], the system named is MDA-MB-435 melanoma.
Assay [4] relates to SW-620 colon.
For assay [5], the system named is MCF7 breast.
Assay [6] relates to HCT-116 colon.
Assay [7] has as its system HCC-2998 colon.
Assay [8] concerns KM12 colon.

For `O=C(CCCCCCNC(=O)C(O)(O)C(F)(F)F)Nc1ccc(Cl)cc1`, the growth in assay [1] is 10.5%; in assay [2], 45.9%; in assay [3], 11.6%; in assay [4], 5.2% (active); in assay [5] it was 17.3%; in assay [6] it was 3.99% (active). Also, the growth was 25.6% in assay [7] and 20.6% in assay [8].
As to `O=C(CSc1nnc(-c2ccc(Cl)cc2)n1-c1ccccc1)Nc1ccc(Cl)cc1`, the growth in assay [1] is 30.9%; in assay [2], 70.2%; in assay [3], 42.3%; in assay [4], 58.6%; in assay [5], 53.3%; in assay [6], 1.07% (active). The growth was 70.1% in assay [7] and 57.6% in assay [8].
As for `C=C(C)[C@@H]1CC[C@]2(C(=O)NC3CCCCC3)CC[C@]3(C)[C@H](CC[C@@H]4[C@@]5(C)CC[C@H](N)C(C)(C)[C@@H]5CC[C@]43C)[C@@H]12`, the growth in assay [1] is 80.6%; in assay [2], 106%; in assay [3], 98%; in assay [4], 75.4%; in assay [5], 24.5%; in assay [6] it was 7.83% (active). Also, the values for the growth in assay [7] and in assay [8] were 92.1% and 95.8%, respectively.
Consider `CCOC(=O)Nc1ccc2c(ccn2C(=O)c2cccc(F)c2)c1`, for which the growth in assay [1] is 45.2%; in assay [2], 26.1%; in assay [3], -45.4% (active); in assay [4], 26.3%; in assay [5], 26%; in assay [6], 25.6%. Also, the results for the growth in assay [7] and in assay [8] were 43.8% and 24.6%, respectively.
For the compound `CSc1ccc(/C(=N/N=C(N)N)c2ccc(Cl)cc2)cc1`, the growth in assay [1] is 50.5%; in assay [2], -37.3% (active); in assay [3], -30.1% (active); in assay [4], 2.54% (active); in assay [5] it was 0.167% (active); in assay [6] it was -27.7% (active). Also, the growth in assay [7] was -68.2% (active); in assay [8], 5.79% (active).
For `O=C1[C@H]2Cc3c([nH]c4ccccc34)[C@H](c3ccc(Cl)cc3)N2C(=O)CN1C1CCN(CC2CCCCC2)CC1`, the growth in assay [1] is 93%; in assay [2], 70.8%; in assay [3], 62.3%; in assay [4] it was 72.5%; in assay [5], 16.2%; in assay [6], 5.7% (active). For the same compound, the growth in assay [7] is 53.4%; in assay [8], 62%.
Take `O=C(CCCCCCNC(=O)c1csc(Br)n1)NO`: the growth is 6.1% (active) in assay [1]; 88.4% in assay [2]; 12% in assay [3]; 7.18% (active) in assay [4]; 26.7% in assay [5]; 3.29% (active) in assay [6]. For the same compound, the growth in assay [7] was 63%; in assay [8] it was 56.8%.
`CN1CCN(c2ccc(Nc3nc(NCCCNS(=O)(=O)c4cccc5ccccc45)c4sccc4n3)cc2)CC1`: the growth in assay [1] was -2.47% (active); in assay [2] it was -87.3% (active); in assay [3], -73% (active); in assay [4], -0.438% (active); in assay [5], -20.9% (active); in assay [6], -73% (active). For the same compound, the results for the growth in assay [7] and in assay [8] were -51.4% (active) and 4.02% (active), respectively.
For `CCC1=Cc2c(OC)cccc2OC12C=Cc1c(OC)cccc1O2` (stereo not given), the growth is 46.8% in assay [1]; 46.6% in assay [2]; -18.8% (active) in assay [3]; 30% in assay [4]; 10.8% in assay [5]; 8.84% (active) in assay [6]. Moreover, the growth in assay [7] was 2.34% (active); in assay [8], 12.4%.
Consider `N#Cc1c(-c2cccs2)cc(-c2cnccn2)nc1SCC(=O)N/N=C/c1cccs1`, for which the growth was 50.1% in assay [1]; 42.5% in assay [2]; 51% in assay [3]; 43.2% in assay [4]; 32.1% in assay [5]; 0.402% (active) in assay [6]. In addition, the growth was 43.1% in assay [7] and 47.6% in assay [8].
In the case of `COc1ccc(CC(C)=C(c2ccc(OCCN3CCCC3)cc2)c2ccc(OCCN3CCCC3)cc2)cc1`, the growth is -49.9% (active) in assay [1]; -69.5% (active) in assay [2]; -76.4% (active) in assay [3]; -53% (active) in assay [4]; -80% (active) in assay [5]; -17.6% (active) in assay [6]. For the same compound, the growth in assay [7] was -80.3% (active); in assay [8] it was -95.3% (active).
For `Cc1cc(NS(=O)(=O)c2ccc(NC(=O)CSc3nc4ccccc4c(=O)n3-c3ccccc3)cc2)no1`, the growth was 90% in assay [1]; 97.1% in assay [2]; 98% in assay [3]; 98.9% in assay [4]; 91.4% in assay [5]; 94.6% in assay [6]. Moreover, the growth was 96.9% in assay [7] and 94.5% in assay [8].
As for `C/C(=C(\c1ccc(O)cc1)c1ccc(OCCN2CCCCCC2)cc1)c1ccc(Cl)cc1`, the growth was -71.9% (active) in assay [1]; -71.8% (active) in assay [2]; -73.9% (active) in assay [3]; -2.89% (active) in assay [4]; -81.1% (active) in assay [5]; -31.7% (active) in assay [6]. Also, the growth was -88.2% (active) in assay [7] and -96.1% (active) in assay [8].
As to `CC(=C(c1ccc(OCCN2CCCC2)cc1)c1ccc(OCCN2CCCC2)cc1)c1ccc(Cl)cc1`, the growth in assay [1] was -64.7% (active); in assay [2], 55.8%; in assay [3], -89.7% (active); in assay [4], -73.3% (active); in assay [5], -75% (active); in assay [6], -93.6% (active). Also, the results for the growth in assay [7] and in assay [8] were -57.1% (active) and -22.9% (active), respectively.
As for `C[C@@H]1OCC2(CCN(c3cnc(C(=O)Nc4cc(F)cc5cccnc45)cn3)CC2)[C@@H]1N`, the growth in assay [1] is 37.1%; in assay [2], 90.1%; in assay [3], 82.9%; in assay [4], 12.5%; in assay [5], 2.1% (active); in assay [6], 15.7%. Besides, the growth in assay [7] was 84.3%; in assay [8], 83.7%.
On to `COc1ccc2[nH]cc(-c3nn4cc(-c5ccncc5)nc4s3)c2c1`, for which the growth in assay [1] is 7.81% (active); in assay [2] it was 74.8%; in assay [3] it was 90.2%; in assay [4], 66.3%; in assay [5] it was 11.2%; in assay [6] it was 52.8%. The growth is 81.4% in assay [7] and 64.1% in assay [8].
As for `C/C(=N/N)c1nnn(-c2ccc(Br)cc2)c1C`, the growth in assay [1] is 102%; in assay [2] it was 102%; in assay [3], 102%; in assay [4] it was 105%; in assay [5] it was 77.6%; in assay [6], 103%. Further, the growth in assay [7] was 107%; in assay [8], 99.4%.
With `C/C(=N\NC(=O)/C=C/CC(=O)O)c1nnn(-c2ccc([N+](=O)[O-])cc2)c1C`, the growth in assay [1] was 98.9%; in assay [2], 103%; in assay [3] it was 103%; in assay [4], 100%; in assay [5] it was 97.8%; in assay [6] it was 97.9%. Further, the growth in assay [7] was 105%; in assay [8], 97.2%.
`Cc1ncn(-c2ccc(/C=N/Nc3ccnc4cc(Cl)ccc34)cc2)c1C`: the growth is -61.6% (active) in assay [1]; -93.7% (active) in assay [2]; -80.2% (active) in assay [3]; -60.4% (active) in assay [4]; -69.1% (active) in assay [5]; -83.6% (active) in assay [6]. Further, the growth in assay [7] is -44.5% (active); in assay [8] it was -25.8% (active).
Turning to `CC(=O)Nc1cc(N2CCOCC2)c2nc(NC(=O)c3[nH]c(C)c(Cl)c3Cl)sc2c1`, the growth is 46.9% in assay [1]; 74.1% in assay [2]; 59% in assay [3]; 84.4% in assay [4]; 67.1% in assay [5]; 68.5% in assay [6]. Besides, the growth in assay [7] is 109%; in assay [8], 82.4%.
Consider `NS(=O)(=O)c1cccc(Nc2nc(SCC(=O)c3ccc(Cl)cc3)nc3c2CCC3)c1`, for which the growth in assay [1] was 90.4%; in assay [2] it was 84.7%; in assay [3], 99.2%; in assay [4], 102%; in assay [5], 82.9%; in assay [6] it was 95.7%. In addition, the growth is 107% in assay [7] and 105% in assay [8].
As for `O=C(CSc1nnc(-c2cccs2)n1-c1ccccc1)Nc1ccccc1F`, the growth is 88.9% in assay [1]; 89.2% in assay [2]; 3.39% (active) in assay [3]; 69.3% in assay [4]; 58.9% in assay [5]; 83.7% in assay [6]. Moreover, the growth was 91.6% in assay [7] and 61.5% in assay [8].
`CC(Nc1c(C#N)cnc2ccc(-c3cncc(-c4n[nH]c(=O)o4)c3)cc12)c1ccccc1` (stereo not given): the growth is 13.1% in assay [1]; -20.1% (active) in assay [2]; 24% in assay [3]; 18.7% in assay [4]; 8.39% (active) in assay [5]; 0.0701% (active) in assay [6]. The results for the growth in assay [7] and in assay [8] were 25.8% and 17.1%, respectively.
`CN(C)CC(=O)Nc1nc(-c2cccc(NS(=O)(=O)c3cccc4c(N(C)C)cccc34)c2)cs1`: the growth in assay [1] is 56.9%; in assay [2], 87.8%; in assay [3], 99%; in assay [4], 105%; in assay [5], 68.3%; in assay [6] it was 80.1%. Moreover, the growth in assay [7] is 85.8%; in assay [8], 94.1%.
Consider `Cc1ccc2c(n1)C(=O)C(Cl)=C(Nc1ccc(C#N)cc1)C2=O`, for which the growth in assay [1] was 7.98% (active); in assay [2] it was 120%; in assay [3], 99.5%; in assay [4], -23.1% (active); in assay [5], 18.7%; in assay [6] it was 67.9%. Moreover, the figures for the growth in assay [7] and in assay [8] were 108% and 102%, respectively.
Take `NC(=O)n1c(=O)n(-c2cccc(C(F)(F)F)c2)c(=O)c2cc(-c3ccc(F)cc3F)ccc21`: the growth is -14% (active) in assay [1]; -12.5% (active) in assay [2]; 0.406% (active) in assay [3]; 14.1% in assay [4]; 0.6% (active) in assay [5]; 2.24% (active) in assay [6]. In addition, the growth in assay [7] was 10.7%; in assay [8], 5.24% (active).
For the compound `CN1CCN(CCCCCC(=O)Nc2nc(-c3cccc(NS(=O)(=O)c4cccc5c(N(C)C)cccc45)c3)cs2)CC1`, the growth in assay [1] was 72.3%; in assay [2], 90.7%; in assay [3], 52.1%; in assay [4], 92.8%; in assay [5] it was 14.8%; in assay [6], 51.6%. In addition, the growth was 83.7% in assay [7] and 79.6% in assay [8].
On to `CCCCCN1C(=O)/C(=c2\sc3n(c2=O)C2C(NN=3)N(CC)C(=O)N2CC)c2cccc(C)c21` (stereo not given), for which the growth is 44% in assay [1]; 68% in assay [2]; -13.6% (active) in assay [3]; 43.5% in assay [4]; 18.2% in assay [5]; 32.3% in assay [6]. Further, the growth in assay [7] is 86%; in assay [8] it was 26.6%.
In the case of `COc1ccc2[nH]cc(/C=N/Nc3ccnc4cc(Cl)ccc34)c2c1`, the growth in assay [1] is -53.6% (active); in assay [2], -91.8% (active); in assay [3] it was -90.8% (active); in assay [4] it was -71.8% (active); in assay [5], -69.1% (active); in assay [6], -50.5% (active). Further, the results for the growth in assay [7] and in assay [8] were -89.4% (active) and -78% (active), respectively.
For the compound `CCCCCCOC(=O)c1cc(-c2ccc(F)cc2)nc2ccccc12`, the growth in assay [1] is 88.8%; in assay [2] it was 103%; in assay [3], 99.9%; in assay [4] it was 93.5%; in assay [5], 91.5%; in assay [6], 93.3%. Also, the results for the growth in assay [7] and in assay [8] were 106% and 96.1%, respectively.
